Data from PubChem BioAssay AID720518 (National Center for Advancing Translational Sciences (NCATS), 2013).
Records with an inconclusive call do not appear. Where a call stands in place of a potency, no number is given. Activity calls are given as the source filed them. The call rests on the fitted dose curve.

Assay: qHTS for Inhibitors of Cell Surface uPA Generation: Wild-type Protective Antigen (WT-PrAg) Counterscreen for Cherry-picked Compounds
Settings: cells, WT protective antigen toxicity counterscreen; series mostly up to 115 µM
Potency means the concentration at half of the fitted maximal effect.

**Q.** Which Potency does the source give for `CCCCCOC(=O)C1=C(C)NC(=O)NC1c1ccccc1` (stereo not given) here?
**A.** Its Potency is “inactive”.

**Q.** Which Potency does the source give for `CCN(CC)c1ccc(C=NCCc2ccc(S(N)(=O)=O)cc2)cc1` here?
**A.** The Potency was “inactive”.

**Q.** With `C#CCN1C=C(C(=O)OCC)C(C)NS1(=O)=O` (stereo not given) as the compound, how does the Potency read?
**A.** Its Potency is “inactive”.

**Q.** With `Cc1cc(COc2ccccc2)oc1C(=O)O` as the compound, how does the Potency read?
**A.** Its Potency is “inactive”.

**Q.** With `CCc1nccn1CCC(=O)N1CCc2c([nH]c3ccccc23)C1CC(C)C` (stereo not given) as the compound, how does the Potency read?
**A.** Its Potency is “inactive”.

**Q.** With `COc1ccc(/C=N/NC(=O)COc2ccc3ccccc3c2)c(C(=O)O)c1OC` as the compound, how does the Potency read?
**A.** The Potency was “inactive”.

**Q.** Which Potency does the source give for `Cc1ccc(NC(=O)CCCn2c(=S)[nH]c3ccsc3c2=O)cc1C` here?
**A.** The Potency was “inactive”.

**Q.** For `O=C(NCc1ccc2c(c1)OCO2)c1ccccn1`, which Potency is on record?
**A.** The Potency was “inactive”.

**Q.** With `Cc1cc(C)cc(NC(=O)Cc2ccc(NC3=NC4CS(=O)(=O)CC4S3)cc2)c1` (stereo not given) as the compound, how does the Potency read?
**A.** Its Potency is “inactive”.

**Q.** With `CC(=O)NS(=O)(=O)c1ccc(NC(=O)c2cccc(OCc3c(C)noc3C)c2)cc1` as the compound, how does the Potency read?
**A.** The Potency was “inactive”.

**Q.** For `OCCN(Cc1ccccc1)CC(O)COc1ccc2c(c1)OCO2` (stereo not given), which Potency is on record?
**A.** Its Potency is “inactive”.

**Q.** With `COc1cccc(-n2c(SCC(=O)Nc3cc(C)on3)nc3c([nH]c4ccccc43)c2=O)c1` as the compound, how does the Potency read?
**A.** The Potency was “inactive”.

**Q.** With `O=C(CSc1ccc(Cl)cc1)Nc1ccc(C2SCCS2)cc1` as the compound, how does the Potency read?
**A.** Its Potency is “inactive”.

**Q.** Which Potency does the source give for `CC(C)CNC(=O)COC(=O)CCC(=O)c1cccs1` here?
**A.** The Potency was “inactive”.

**Q.** Which Potency does the source give for `C=CCOC(=O)C1=C(C)NC(C)=C(C(=O)OCC=C)C1c1cn(-c2ccccc2)nc1-c1ccco1` here?
**A.** The Potency was “inactive”.

**Q.** With `Cc1nc2ncccn2c1-c1csc(Nc2ccc(S(N)(=O)=O)cc2)n1` as the compound, how does the Potency read?
**A.** The Potency was “inactive”.

**Q.** With `CSc1ccccc1OCc1cc(C(=O)NCCCn2nc(C)cc2C)no1` as the compound, how does the Potency read?
**A.** Its Potency is “inactive”.

**Q.** Which Potency does the source give for `O=C(NCc1ccccn1)C1CCN(C(=O)c2cc3sccc3n2Cc2ccc(F)cc2)CC1` here?
**A.** Its Potency is “inactive”.

**Q.** For `Cc1c(C(=O)N(Cc2ccccc2Cl)C2CCS(=O)(=O)C2)oc2ccccc12` (stereo not given), which Potency is on record?
**A.** Its Potency is “inactive”.

**Q.** Which Potency does the source give for `O=C1NCCN1C(=O)N(c1ccccc1)c1ccccc1` here?
**A.** Its Potency is “inactive”.

**Q.** With `O=C(N/N=C/c1cccs1)c1ccco1` as the compound, how does the Potency read?
**A.** The Potency was “inactive”.

**Q.** Which Potency does the source give for `COc1ccc(S(=O)(=O)c2c(O)c3ccc(C(=O)Nc4ccccc4)cc3[nH]c2=O)cc1` here?
**A.** Its Potency is “inactive”.

**Q.** With `CC(=O)Oc1ccccc1C(=O)Nc1ccccc1C(=O)N1CCCC1` as the compound, how does the Potency read?
**A.** The Potency was “inactive”.

**Q.** Which Potency does the source give for `COc1ccc2cc(CCNC(=O)c3ccc4c(c3)OCO4)c(=O)[nH]c2c1` here?
**A.** Its Potency is “inactive”.

**Q.** Which Potency does the source give for `CCOc1ccccc1C(=O)NC1CCN(CC(=O)Nc2cc(OC)ccc2OC)CC1` here?
**A.** The Potency was “inactive”.

**Q.** Which Potency does the source give for `COc1ccc(CN2CCNC(=O)C2CC(=O)NCC2CCOCC2)cc1C` (stereo not given) here?
**A.** Its Potency is “inactive”.

**Q.** Which Potency does the source give for `CCCc1nc2c(=O)n(C)c(=O)[nH]c2n1CCC` here?
**A.** Its Potency is “inactive”.

**Q.** For `O=C(c1ccc(F)c([N+](=O)[O-])c1)N1CC2CC(C1)c1cccc(=O)n1C2` (stereo not given), which Potency is on record?
**A.** Its Potency is “inactive”.

**Q.** For `N#C/C(N=Nc1ccccc1O)=N\Nc1ccccc1O`, which Potency is on record?
**A.** Its Potency is “inactive”.

**Q.** For `O=C(C[C@H]1C[C@H](C(=O)N2CCOCC2)[C@@]2(CCC3CCCC3)c3[nH]c4cc(-c5ccco5)ccc4c3CCN2C1=O)NCc1cccc(C(F)(F)F)c1`, which Potency is on record?
**A.** The Potency was “inactive”.

**Q.** For `Cc1cccc(NC(=O)C2CCCN(S(=O)(=O)c3ccc4[nH]c(=O)ccc4c3)C2)c1` (stereo not given), which Potency is on record?
**A.** The Potency was “inactive”.

**Q.** With `CN(C)c1cccc(C(=O)N(C)C2CCCN(Cc3ccccc3F)C2)c1` (stereo not given) as the compound, how does the Potency read?
**A.** Its Potency is 23.3 µM (active).

**Q.** Which Potency does the source give for `COC(=O)[C@@]1(Cc2ccc(F)cc2)[C@H]2c3cc(C(=O)N(C)C)n(Cc4c(CO)[nH]cc(C)c4=O)c3C[C@H]2CN1C(=O)c1ccccc1` here?
**A.** Its Potency is “inactive”.

**Q.** With `CCCCNC(=O)c1cc2c(-c3ccc(Cl)cc3)nn(C)c2s1` as the compound, how does the Potency read?
**A.** Its Potency is “inactive”.

**Q.** For `C=CC1=C(C(=O)O)N2C(=O)[C@@H](NC(=O)/C(=N\O)c3csc(N)n3)[C@H]2SC1` (stereo in doubt), which Potency is on record?
**A.** Its Potency is “inactive”.

**Q.** Which Potency does the source give for `CCOC(=O)c1c(NC(=S)NC)sc2c1CCCC2` here?
**A.** Its Potency is “inactive”.

**Q.** Which Potency does the source give for `Cc1ccc2nc(Nc3ccc(Cl)cc3)c3nncn3c2c1` here?
**A.** Its Potency is “inactive”.

**Q.** For `CCOc1ccc(C(=O)NCCO)cc1`, which Potency is on record?
**A.** The Potency was “inactive”.

**Q.** Which Potency does the source give for `CN(C)CCNC(=O)Nc1ccc([N+](=O)[O-])cc1` here?
**A.** Its Potency is “inactive”.

**Q.** Which Potency does the source give for `Cc1ccc(NC(=O)C(C)S)cc1` (stereo not given) here?
**A.** The Potency was “inactive”.
